By inhibition is commonly meant the relative decrease from the control value, in per cent.

Several values for one entry are separate records, joined by “and”; a condition that tells them apart may be missing. Equal values may be shown once. Activity calls are given as the source filed them. How the calls were made is not given here.

The values that follow come from PubChem BioAssay AID1053 (University of Pittsburgh Molecular Library Screening Center, 2008).

The target in the experiment is Serine/threonine-protein kinase PLK1 (Homo sapiens) (UniProt P53350). The experiment in a line: Plk1 polo box domain binding inhibitors, SAR follow-up, biochemical, fluorescence polarization, purchased analogs (AID 1053). To be noted: Plk1 PBD fluorescence polarization peptide binding; at 20 µM; active compounds read high. For orientation: Fluorescence polarisation rises when a labelled molecule tumbles more slowly, as on binding a larger partner.
Sequence of Serine/threonine-protein kinase PLK1 (Homo sapiens) (P53350 whole entry, looked up, the tested form may be a part): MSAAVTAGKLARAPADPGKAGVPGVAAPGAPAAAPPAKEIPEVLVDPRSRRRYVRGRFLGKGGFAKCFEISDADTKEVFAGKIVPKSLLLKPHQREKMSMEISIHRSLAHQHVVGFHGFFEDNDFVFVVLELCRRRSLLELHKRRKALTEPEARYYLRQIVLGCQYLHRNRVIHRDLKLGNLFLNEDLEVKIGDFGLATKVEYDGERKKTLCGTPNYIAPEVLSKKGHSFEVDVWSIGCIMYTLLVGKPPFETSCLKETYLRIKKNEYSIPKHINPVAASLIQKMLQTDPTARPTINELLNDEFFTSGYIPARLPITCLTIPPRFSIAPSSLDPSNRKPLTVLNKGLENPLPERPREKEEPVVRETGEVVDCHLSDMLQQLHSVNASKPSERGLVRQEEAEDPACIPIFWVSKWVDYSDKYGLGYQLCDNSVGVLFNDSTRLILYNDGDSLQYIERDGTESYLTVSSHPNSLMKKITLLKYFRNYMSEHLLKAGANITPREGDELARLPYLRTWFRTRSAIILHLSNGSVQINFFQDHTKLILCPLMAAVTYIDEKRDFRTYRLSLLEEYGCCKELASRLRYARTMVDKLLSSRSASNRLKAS
Regarding `COc1ccccc1N(/C=C1\Sc2ccccc2C1=O)C(C)=O`, the inhibition was -288% (inactive) and -274% (inactive).

Consider `CCN(CC)CCOC(=O)c1ccc(N=Cc2c(O)n(-c3c(C)cc(C)cc3C)c(=O)[nH]c2=O)cc1`, for which the inhibition was -134% (inactive).

`CCN(CC)CCOC(=O)c1ccc(N=Cc2c(O)n(Cc3ccccc3)c(=O)[nH]c2=O)cc1`: the inhibition was -220% (inactive).

Consider `CCCCOC(=O)c1ccc(NC(=O)c2cc(OCC)c(OCC)c(OCC)c2)cc1`, for which the inhibition is -30.5% (inactive).

For `CCCOC(=O)c1ccc(NC(=O)c2ccc(C)c(I)c2)cc1`, the inhibition is -23.6% (inactive).

For `COc1ccc(-c2nnc3[nH]c(=O)n(C)c(=O)c3n2)cc1OC`, the inhibition is -22.8% (inactive) and -20.3% (inactive).

`COc1ccc(N(CN2C(=O)c3ccccc3C2=O)C(=O)C(F)(F)F)cc1`: the inhibition was -44.5% (inactive).

On to `CCOC(=O)c1ccc(NC(=O)C2CCCCC2C(=O)O)cc1` (configuration not stated), for which the inhibition was -39.1% (inactive).

In the case of `CCn1nc(-c2ccc(OC)cc2)nc2c(=O)n(C)c(=O)nc1-2`, the inhibition was 28% (inactive).

As for `CCOC(=O)c1ccc(NC(=O)C2COc3ccccc3O2)cc1` (configuration not stated), the inhibition was -40.6% (inactive).

For the compound `CC(=O)N(CN1C(=O)c2ccccc2C1=O)c1ccc(F)cc1`, the inhibition was -46.9% (inactive).

As to `CCc1ccc(-c2nc3c(=O)n(C)c(=O)nc-3n(CC)n2)cc1`, the inhibition was 5.6% (inactive) and 4.47% (inactive).

As for `CCOC(=O)c1ccc(NC(=O)c2ccc(Cl)c(Cl)c2)cc1`, the inhibition was 6.96% (inactive).

Regarding `CCOC(=O)c1ccc(N=Cc2c(O)n(CC)c(=O)[nH]c2=O)cc1`, the inhibition was -76.6% (inactive).

Take `Cc1ccccc1-c1nnc2[nH]c(=O)n(C)c(=O)c2n1`: the inhibition is -8.49% (inactive) and -8.27% (inactive).

With `O=C(COC(=O)c1ccc(NC(=O)c2ccc([N+](=O)[O-])cc2)cc1)c1ccccc1`, the inhibition is 61.8% (active).

On to `CCOC(=O)c1ccc(NC(=O)c2ccc3nc(N)sc3c2)cc1`, for which the inhibition was -36.9% (inactive).

As to `CCCCCCC(=O)N(CN1C(=O)c2ccccc2C1=O)c1ccc(OCc2ccccc2)cc1`, the inhibition is -7.37% (inactive).

On to `CC(=O)N(CN1C(=O)c2ccccc2C1=O)c1ccc(Br)cc1`, for which the inhibition is -29.4% (inactive).

With `CC(=O)Oc1ccccc1N(/C=C1/Sc2ccccc2C1=O)C(C)=O`, the inhibition is -290% (inactive).

Consider `CC(=O)c1ccc(N(CN2C(=O)c3ccc([N+](=O)[O-])cc3C2=O)C(C)=O)cc1`, for which the inhibition is -32.8% (inactive).

With `CCCCCCC(=O)N(CN1C(=O)c2ccccc2C1=O)c1ccccc1`, the inhibition is -23.4% (inactive).

As for `CC(=O)N(/N=C1\Sc2ccccc2C1=O)c1cccc(C)c1`, the inhibition is 20.1% (inactive).

Take `CCOC(=O)c1ccc(NC(=O)c2cncc(Br)c2)cc1`: the inhibition is -31.4% (inactive).

In the case of `Cn1c(=O)[nH]c2nnc(-c3ccccc3)nc2c1=O`, the inhibition was -31% (inactive).

In the case of `CCOC(=O)c1ccc(N=Cc2c(O)n(Cc3ccccc3)c(=O)[nH]c2=O)cc1`, the inhibition was -22.9% (inactive).

As for `CCOC(=O)c1ccc(NC(=O)c2cc(C)cc(C)c2)cc1`, the inhibition is -13.8% (inactive).

In the case of `CCOC(=O)c1ccc(NC(=O)C2CCC(C)CC2)cc1` (configuration not stated), the inhibition is -28.3% (inactive).

Consider `CCn1nc(-c2cccc(Cl)c2)nc2c(=O)n(C)c(=O)nc1-2`, for which the inhibition was -5.43% (inactive) and -17.8% (inactive).

With `CCOC(=O)c1ccc(NC(=O)C2Cc3ccccc3C(=O)O2)cc1` (configuration not stated), the inhibition is -59.4% (inactive).

`CC(=O)N(/N=C1\Sc2ccccc2C1=O)c1ccccc1Cl`: the inhibition is -48.1% (inactive).

As for `CC(=O)N(CN1C(=O)c2ccccc2C1=O)c1ccc(Oc2ccccc2)cc1`, the inhibition was -50% (inactive).

On to `CCn1nc(-c2ccccc2C)nc2c(=O)n(C)c(=O)nc1-2`, for which the inhibition is 2.2% (inactive) and 21.7% (inactive).

In the case of `CC(=O)N(/C=C1\Sc2ccccc2C1=O)c1cccc(C)c1`, the inhibition was -111% (inactive).

With `CCOC(=O)c1ccc(N=Cc2c(O)n(-c3ccc(OCC)cc3)c(=O)[nH]c2=O)cc1`, the inhibition is -112% (inactive).

In the case of `COc1ccc(N(CN2C(=O)c3cc(Cl)c(Cl)cc3C2=O)C(C)=O)cc1`, the inhibition is -52.7% (inactive).

With `Cn1c(=O)c2nc(-c3ccccc3)c(=O)[nH]c2n(C)c1=O`, the inhibition is -31.3% (inactive).
